Inconclusive results are not listed. A call without a number means that no potency is given here. Active and inactive are the calls of the source. Calls come from the whole dose curve.
assay: qHTS assay for small molecule agonists of the p53 signaling pathway - cell viability (AID 651633); settings: p53RE-bla HCT-116 viability, ATP luminescence, 16 h; series mostly up to 83.3 µM;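 note: p53RE-bla HCT reporter cells with a stable beta-lactamase p53 reporter; nearly all actives have a fitted effect of over 30% in size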
Source text: National Center for Advancing Translational Sciences [NCATS]
NIH Chemical Genomics Center [NCGC]
U.S. Environmental Protection Agency [EPA]
National Institutes of Environmental Health Sciences [NIEHS]
National Toxicology Program [NTP]
U.S. Food and Drug Administration [FDA]
p53, a tumor suppressor protein, is activated following cellular insult, including DNA damage and other cellular stresses. The activation of p53 regulates cell fate by inducing DNA repair, cell cycle arrest, apoptosis, or cellular senescence. The activation of p53, therefore, is a good indicator of DNA damage and other cellular stresses. […] The activation of the reporter gene under culture conditions can be detected by fluorescence intensity. This cell line was used to screen the Tox21 compound library in a 1536-well plate format and to identify agonists that activate the p53 signaling pathway.
Tox21 Assay Protocol Summary:
The p53RE-bla cells were dispensed at 4,000 cells/5 ul/well in 1536-well black wall/clear bottom plates using a Multidrop dispenser. After the assay plates were incubated at a 37 C/5% CO2 incubator for 5 hours, 23 nL of compounds dissolved in DMSO, positive controls or DMSO only was transferred to the assay plate by a pin tool. The plates were incubated at 37 C for 16 hours. After 1 uL of LiveBLAzerTM B/G FRET substrate was added using a Flying Reagent Dispenser, the plates were incubated at room temperature for 2 hours, and fluorescence intensity was measured by an Envision plate reader.
For cell viability readout that measures cytotoxicity, 4 ul/well of CellTiter-Glo reagent was added into the assay plates using a Flying Reagent Dispenser. After 30 min incubation at room temperature, the luminescence intensity in the plates was measured using a ViewLux plate reader.

Compound | Potency
COc1cc(C(=O)NCc2ccc(OCCN(C)C)cc2)cc(OC)c1OC | inactive
CCOc1ccccc1OCC | inactive
C=C[Si](OC(C)=O)(OC(C)=O)OC(C)=O | inactive
CCOC(=O)COC(=O)c1ccccc1C(=O)OCC | inactive
O=[N+]([O-])c1ccc(/C=N\O)o1 | inactive
NC(=O)N[C@@H](CCC(=O)O)C(=O)O | inactive
CCOC(=O)C1=NOC(c2ccccc2)(c2ccccc2)C1 | inactive
CC[N+](C)(CC)CCOC(=O)C1c2ccccc2Oc2ccccc21 | inactive
C=C(C)C(=O)OCCOCCOCCOCCOC(=O)C(=C)C | inactive
CCCCCCCCCC[N+](C)(C)[O-] | inactive
CCCCCC(C)N (stereo not given) | inactive
CCCCN1C=CN(C)C1 | inactive
CCOc1ccc2nc(S(N)(=O)=O)sc2c1 | inactive
CCCCCCC1CCC(=O)O1 (stereo not given) | inactive
NCCCC[C@H](N[C@@H](CCc1ccccc1)C(=O)O)C(=O)N1CCC[C@H]1C(=O)O | inactive
CO[Si](C)(OC)c1ccccc1 | inactive
C[N+]1(CC2COC(c3ccccc3)(c3ccccc3)O2)CCCCC1 (stereo not given) | inactive
Cc1ncc([C@@H](CCCCCCc2ccc3c(n2)NCCC3)CC(=O)O)cn1 | inactive
Cc1ccc(-c2ncc(Cl)cc2-c2ccc(S(C)(=O)=O)cc2)cn1 | inactive
CCC(C)(CCCC(C)C)OC(C)=O (stereo not given) | inactive

Compound | Potency
CC(C)(C)c1ccc(-c2ccc(C(C)(C)C)cc2)cc1 | inactive
CCCCN(CCC(=O)OCC)C(C)=O | inactive
CC(C)C[C@@H](N)C(=O)O | inactive
Cc1c(N)c(=O)n(-c2ccccc2)n1C | inactive
CC1=CC(=O)[C@H]2C[C@@H]1C2(C)C | inactive
C=CN1CCCCCC1=O | inactive
CC1=NS(=O)(=O)c2cc(Cl)ccc2N1 | inactive
CCN1CCOCC1 | inactive
O=S(=O)(O)c1cccc2ccccc12 | inactive
C[C@@H]1CCC[C@H](C)N1 | inactive
C[C@H]1C[C@H]2[C@@H]3CCC4=CC(=O)C=C[C@]4(C)[C@H]3C(=O)C[C@]2(C)[C@@]1(O)C(=O)CO | inactive
CN1C(C)(C)CC(O)CC1(C)C | inactive
CN(C)C(=O)Oc1cccc([N+](C)(C)C)c1 | inactive
NCCCC(N)(C(=O)O)C(F)F (stereo not given) | inactive
CCN(CC#N)c1cccc(C)c1 | inactive
CC(=O)c1cnccn1 | inactive
COC(=O)C1=C(C)NC(C)=C(C(=O)OC(C)C)C1c1cccc2nonc12 (stereo not given) | inactive
CCOCC(C)O (stereo not given) | inactive
O=S(=O)(O)c1cccc2c(S(=O)(=O)O)cccc12 | inactive
CN(C)[C@@H]1C(=O)C(C(=O)NCN2CCCC2)=C(O)[C@@]2(O)C(=O)C3=C(O)c4c(O)cccc4[C@@](C)(O)C3C[C@@H]12 (stereo not given in full) | inactive
